Results reported in the supplement of paper PMC10127200.
Where a name gives a salt, the structure may show the parent alone.

Tests used:
Experiment in all cases: Euclidean distance of Cell Painting phenotypic profile (signed KS, 77 features) to DMSO centroid (dimensionless distance); 5 or 10 uM (library dependent); higher = stronger phenotypic change vs DMSO (phenoactivity)
Conditions in all cases: 48 h
786-O = test system: 786-O
Procedure, shortened: (§1)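 Phenoactivity is defined as the Euclidean distance from a compound profile to the median vehicle profile. Each profile comprised 77 Harmony features, scored as signed Kolmogorov-Smirnov statistics versus same-plate vehicle wells, then plate-position corrected, correlation-weighted and replicate-averaged at the top dose. Five cancer lines and one healthy fibroblast line were exposed to library compounds for 48 h at 10 or 5 uM (0.1% DMSO final).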

A549 = test system: A549
Procedure, shortened: as §1

DU145 = test system: DU145
Procedure, shortened: as §1

FB = test system: FB
Procedure, shortened: as §1

HEPG2 = test system: HEPG2
Procedure, shortened: as §1

OVCAR4 = test system: OVCAR4
Procedure, shortened: as §1

SMILES | Euclidean distance (786-O) | Euclidean distance (A549) | Euclidean distance (DU145) | Euclidean distance (FB) | Euclidean distance (HEPG2) | Euclidean distance (OVCAR4)
CS(=O)(=O)c1ccc(C(=O)Nc2ccc(Cl)c(-c3ccccn3)c2)c(Cl)c1 [Vismodegib (GDC-0449)] | 1.82 | 1.01 | 0.671 | 1 | 0.631 | 0.924
O=S(=O)(c1cccc2cnccc12)N1CCCNCC1 [Fasudil (HA-1077) HCl] | 1.52 | 0.649 | 1.94 | 0.846 | 1.28 | 0.851
CO[C@@H](C(=O)N1Cc2[nH]nc(NC(=O)c3ccc(N4CCN(C)CC4)cc3)c2C1)c1ccccc1 | 1.39 | 1.46 | 1.66 | 1.66 | 1.25 | 1.03
CC(=O)O[C@@H]1CC[C@@]2(C)[C@@H](CC[C@]3(C)[C@@H]2C(=O)C=C2[C@@H]4[C@@H](C)[C@H](C)CC[C@]4(C)CC[C@]23C)[C@@]1(C)C(=O)O | 0.752 | 0.999 | 1.02 | 0.939 | 0.732 | 0.773
CN1CCN(c2nc(C3=C(c4c[nH]c5ccccc45)C(=O)NC3=O)c3ccccc3n2)CC1 [Sotrastaurin] | 2.18 | 1.58 | 1.36 | 2.47 | 1.37 | 1.2
CC(=O)Oc1ccccc1C(=O)Nc1ncc([N+](=O)[O-])s1 [Nitazoxanide] | 1.27 | 1.18 | 1.96 | 1.68 | 1.32 | 1.34
CCC(NC(C)C)C(O)c1ccc(O)c2[nH]c(=O)ccc12 (configuration not stated) [Procaterol HCl] | 1.23 | 1.55 | 0.791 | 0.891 | 2.17 | 1.67
CC1(C)C2CCC1(C)C(O)C2 (configuration not stated) [Borneol] | 1.17 | 0.812 | 1.16 | 0.792 | 0.614 | 1.08
COc1ccc2cc3[n+](cc2c1OC)CCc1cc2c(cc1-3)OCO2 [Berberine] | 1.31 | 1.85 | 0.876 | 1.96 | 1.57 | 1.4
CNC(=O)CN(CCN(CCN(CC(=O)[O-])CC(=O)NC)CC(=O)[O-])CC(=O)[O-].O.[Gd+3] [Gadodiamide Hydrate] | 1.58 | 0.803 | 1.3 | 1.38 | 0.469 | 0.986
CNC(=O)c1cnn(-c2nc(N)c3ncn([C@@H]4O[C@H](CO)[C@@H](O)[C@H]4O)c3n2)c1 [Regadenoson] | 0.517 | 0.628 | 0.867 | 1.43 | 1.32 | 0.995
O=C(CCCCCCNC(=O)c1cnc(N(c2ccccc2)c2ccccc2Cl)nc1)NO [Citarinostat (ACY-241)] | 1.92 | 2.05 | 2.16 | 3.07 | 2.52 | 1.75
CS(=O)(=O)c1ccc(-c2cnc(N)c(C(=O)Nc3ccccc3)n2)cc1 | 0.811 | 2.05 | 1.29 | 1.27 | 1.07 | 1.23
Nc1ncn([C@@H]2O[C@H](CO)[C@@H](O)[C@H]2O)c(=O)n1 [Azacitidine] | 1.87 | 1.89 | 1.92 | 2.79 | 1.69 | 1.33
O=C(O)CCNC(=O)c1ccccc1 [Betamipron] | 0.807 | 1.17 | 1.01 | 0.869 | 0.988 | 1.34
Nc1nc2[nH]cc(CCc3ccc(C(=O)N[C@@H](CCC(=O)O)C(=O)O)cc3)c2c(=O)[nH]1 [Pemetrexed Disodium Hydrate] | 2.12 | 2.97 | 1.28 | 0.937 | 2.46 | 2.8
CCOC(=O)/C=C(C)/C=C/C=C(C)/C=C/c1c(C)cc(OC)c(C)c1C [Etretinate] | 0.891 | 0.993 | 1.22 | 1.15 | 1.14 | 1.85
Nc1cccc2c1C(=O)N(C1CCC(=O)NC1=O)C2=O (configuration not stated) [Pomalidomide] | 0.929 | 0.804 | 0.704 | 1.06 | 0.312 | 0.886
N=C(NCCCCCCNC(=N)NC(=N)Nc1ccc(Cl)cc1)NC(=N)Nc1ccc(Cl)cc1 [Chlorhexidine] | 2.05 | 3.54 | 1.97 | 2.12 | 2.92 | 3.25
CC[C@H](C)C[C@H](C)CCCCCCCCC(=O)N[C@H]1C[C@@H](O)[C@@H](NCCN)NC(=O)[C@@H]2[C@@H](O)CCN2C(=O)[C@H]([C@H](O)CCN)NC(=O)[C@H]([C@H](O)[C@@H](O)c2ccc(O)cc2)NC(=O)[C@@H]2C[C@@H](O)CN2C(=O)[C@H]([C@@H](C)O)NC1=O [Caspofungin Acetate] | 2.18 | 0.866 | 1.51 | 2.42 | 1.15 | 1.86
Cc1cccc(Nc2ccccc2C(=O)O)c1C [Mefenamic Acid] | 0.733 | 0.521 | 0.8 | 1.14 | 0.673 | 0.64
O=[N+]([O-])c1cn2c(n1)OC[C@@H](OCc1ccc(OC(F)(F)F)cc1)C2 | 1.49 | 1.06 | 0.837 | 1.12 | 0.872 | 1.03
CC[C@@H]([C@H](C)O)n1ncn(-c2ccc(N3CCN(c4ccc(OC[C@@H]5CO[C@@](Cn6cncn6)(c6ccc(F)cc6F)C5)cc4)CC3)cc2)c1=O [Posaconazole] | 3.81 | 2.06 | 2.09 | 2.3 | 1.43 | 1.21
CC(C)(C)C(=O)Oc1ccc(S(=O)(=O)Nc2ccccc2C(=O)NCC(=O)O)cc1 [Sivelestat (ONO-5046)] | 0.847 | 0.693 | 0.861 | 1.16 | 0.614 | 0.797

SMILES | Euclidean distance (786-O) | Euclidean distance (A549) | Euclidean distance (DU145) | Euclidean distance (FB) | Euclidean distance (HEPG2) | Euclidean distance (OVCAR4)
O=C(c1ccccc1)c1ccc2n1CCC2C(=O)O (configuration not stated) [Ketorolac] | 1.49 | 1.29 | 0.701 | 0.977 | 0.545 | 1.06
C#Cc1cccc(Nc2ncnc3cc4c(cc23)OCCOCCOCCO4)c1 [Icotinib] | 1.83 | 1.46 | 1.62 | 1.18 | 1.35 | 1.32
CCOc1cc(N)c(Cl)cc1C(=O)NCC1CN(Cc2ccc(F)cc2)CCO1 (configuration not stated) [Mosapride] | 1.2 | 0.542 | 0.858 | 1.33 | 0.651 | 1.09
O=C1CC[C@@H](C(=O)N2CSC[C@H]2C(=O)O)N1 [Pidotimod] | 1.14 | 0.696 | 0.731 | 0.833 | 0.84 | 0.854
CC(C)Nc1cc(-c2c[nH]c(C(=O)N[C@H](CO)c3cccc(Cl)c3)c2)c(Cl)cn1 | 2.42 | 4.11 | 3.64 | 3.51 | 1.79 | 3.1
Oc1ccc2c(c1)CC[C@H](c1ccccc1)[C@@H]2c1ccc(OCCN2CCCC2)cc1 [Lasofoxifene Tartrate] | 2.93 | 2.42 | 3.01 | 2.8 | 4.32 | 2.5
CNCCCN1c2ccccc2CCc2ccccc21 [Desipramine Hydrochloride] | 0.817 | 1.07 | 1.11 | 1.73 | 1.43 | 1.25
O=C(/C=C/c1ccc(O)c(O)c1)OCCc1ccccc1 [Caffeic Acid Phenethyl Ester] | 1.43 | 2.31 | 1.1 | 1.78 | 1.71 | 1.18
CC1=NN(c2ccc(C)c(C)c2)C(=O)/C1=N\Nc1cccc(-c2cccc(C(=O)O)c2)c1O [Eltrombopag] | 2.4 | 1.81 | 3.38 | 2.71 | 3.89 | 2.45
Nc1ccc(S(=O)(=O)Nc2ccnn2-c2ccccc2)cc1 [Sulfaphenazole] | 0.816 | 0.571 | 1.03 | 0.58 | 0.469 | 1.26
CCCC(=O)O[C@]1(C(=O)CO)CC[C@H]2[C@@H]3CCC4=CC(=O)CC[C@]4(C)[C@H]3[C@@H](O)C[C@@]21C [Hydrocortisone butyrate] | 1.21 | 2.18 | 1.87 | 1.7 | 1.87 | 2.45
COc1ccc(-c2ccc3ncc4c(c3c2)n(-c2ccc(N3CCNCC3)c(C(F)(F)F)c2)c(=O)n4C)cn1 | 6.24 | 5.51 | 7.61 | 6.11 | 5.69 | 5.98
N[C@@H](CC(=O)O)C(=O)O [L-aspartic Acid] | 1.2 | 1.3 | 0.701 | 0.809 | 0.455 | 1.44
COc1cc([C@@H]2c3cc4c(cc3[C@@H](O[C@@H]3O[C@@H]5CO[C@@H](c6cccs6)O[C@H]5[C@H](O)[C@H]3O)[C@H]3COC(=O)[C@H]23)OCO4)cc(OC)c1O [Teniposide] | 2.74 | 3.77 | 4.38 | 3.23 | 3.39 | 3.66
CCc1c(C)[nH]c2c1C(=O)C(CN1CCOCC1)CC2 (configuration not stated) [Molindone hydrochloride] | 1.11 | 0.479 | 0.934 | 0.703 | 0.317 | 0.874
COc1ccc2cc1Oc1ccc(cc1)C[C@H]1c3c(cc4c(c3Oc3cc5c(cc3OC)CCN(C)[C@@H]5C2)OCO4)CCN1C [Cepharanthine] | 4.22 | 4.24 | 3.62 | 4.8 | 3.63 | 3.87
Cc1nc(Nc2ncc(C(=O)Nc3c(C)cccc3Cl)s2)cc(N2CCN(CCO)CC2)n1 [Dasatinib Monohydrate] | 3.41 | 3.76 | 6.08 | 3.53 | 2.09 | 4.26
CC(C)(Oc1ccc(C(=O)c2ccc(Cl)cc2)cc1)C(=O)O [Fenofibric acid] | 0.559 | 1.24 | 0.978 | 1.59 | 0.698 | 0.976
COCC1=C(C(=O)OC(C)OC(=O)OC(C)C)N2C(=O)[C@@H](NC(=O)/C(=N\OC)c3csc(N)n3)[C@H]2SC1 (some centres not stated) [Cefpodoxime proxetil] | 1.25 | 0.683 | 0.813 | 1.04 | 0.687 | 0.958
Cc1ccc2nc(NCCN)c3ncc(C)n3c2c1 | 0.585 | 1.64 | 1.21 | 1.55 | 2.99 | 1.57
Nc1nc2[nH]cnc2c(=S)[nH]1 [Thioguanine] | 1.65 | 2.5 | 1.48 | 0.807 | 3.13 | 2.12
CC(C)CC(=O)Nc1n[nH]c2c1CN(C(=O)C1CCN(C)CC1)C2(C)C | 3.52 | 3 | 2.9 | 2.96 | 2.82 | 4.04
CC(=O)O[C@H]1C(=O)[C@@]2(C)[C@H]([C@H](OC(=O)c3ccccc3)[C@]3(O)C[C@H](OC(=O)[C@H](O)[C@@H](NC(=O)c4ccccc4)c4ccccc4)C(C)=C1C3(C)C)[C@]1(OC(C)=O)CO[C@@H]1C[C@@H]2O [Paclitaxel] | 3.07 | 2.6 | 4.23 | 2.69 | 2.08 | 2.73
